The source of these data is PubChem BioAssay (NCATS).

SMILES strings stand for the structures. Inconclusive results are not listed. A call without a number means that no potency is given here. The source made the active and inactive calls. Calls come from the whole dose curve; as a rule, active = well fitted inhibition curve with a large enough effect; inconclusive = small, poorly fitted or top-dose-only effect; inactive = flat fitted curve, though single readings scatter. Where a SMILES comes first, the peptide text is derived from it. Bridges are numbered along the chain shown (N, C = ends). [ ]: non-standard residue; d: D form. hArg = N=C(N)NCCCC[C@H](N)C(=O)O; Mpa = O=C(O)CCS
Note: nearly all actives have a fitted effect of over 65% in size.

Glutathione peroxidase 1 (Homo sapiens), sequence (P07203 whole entry, looked up): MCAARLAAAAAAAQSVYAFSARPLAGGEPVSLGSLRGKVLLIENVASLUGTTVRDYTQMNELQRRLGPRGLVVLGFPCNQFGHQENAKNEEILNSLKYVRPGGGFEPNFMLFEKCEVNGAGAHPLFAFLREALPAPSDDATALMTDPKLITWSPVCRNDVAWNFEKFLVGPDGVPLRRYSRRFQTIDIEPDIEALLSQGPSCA
Phospholipid hydroperoxide glutathione peroxidase GPX4 (Homo sapiens), sequence (P36969 whole entry, looked up): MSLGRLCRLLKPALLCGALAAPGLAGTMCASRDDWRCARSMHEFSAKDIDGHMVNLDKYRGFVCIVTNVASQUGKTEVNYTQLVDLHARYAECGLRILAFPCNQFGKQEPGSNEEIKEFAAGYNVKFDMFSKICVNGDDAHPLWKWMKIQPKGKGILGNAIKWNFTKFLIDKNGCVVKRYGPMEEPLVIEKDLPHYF

The first assay deals with Glutathione peroxidase 1 (Homo sapiens) (UniProt P07203). Nature of the assay: Primary qHTS Assay for Inhibitors of Recombinant Selenoprotein Glutathione Peroxidase 1 (GPX1) (AID 1845191). Note: potency is the fitted concentration of half-maximal effect. As to conditions: recombinant GPX1, GR-coupled NADPH fluorescence, 15 min; series mostly up to 48.8 µM. The gist of the method:
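GPX1 10 nM, GR 100 nM, GSH 1 mM, NADPH 0.5 mM, CHP 0.5 mM (final). 30-min cpd preincubation, RT. Ex340/Em450 read t=0, t=15 min.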
(Quantitative high-throughput screening tests each substance at several concentrations.)
On to `COc1ccc2cc(CCC(C)=O)ccc2c1`, for which the Potency result was “inactive”.

In the case of `O=C(c1ccccc1)C(O)c1ccccc1` (stereo not drawn), the Potency result was “inactive”.

Regarding `CCCCCCCC(=O)OCC(COC(=O)CCCCCCC)OC(=O)CCCCCCC`, the Potency result is “inactive”.

Turning to `COc1nccnc1NS(=O)(=O)c1ccc(N)cc1`, the Potency entry is “inactive”.

Turning to `Nc1ccc(S(=O)(=O)c2ccc(N)cc2)cc1`, the Potency entry is “inactive”.

In the case of `O=C(O)c1ccc(OCCCOc2ccc(C(=O)O)cc2)cc1`, the Potency result is “inactive”.

Take `Cc1c(NC(=O)c2cccnc2)c(=O)n(-c2ccccc2)n1C`: the Potency result was “inactive”.

For `Cc1cccc(C)c1NC(=O)CC12CCCN1CCC2`, the Potency result was “inactive”.

As for `C[C@H]1COc2c(C3(N)CC3)c(F)cc3c(=O)c(C(=O)O)cn1c23`, the Potency result was “inactive”.

With `CC(C)=CCC/C(C)=C/CO`, the Potency result was “inactive”.

As to `CC(=O)Oc1cccc(O)c1`, the Potency result was “inactive”.

With `COc1ccc(C(=O)NCc2ccc(OCCN(C)C)cc2)cc1OC`, the Potency result was “inactive”.

In the case of `CCOc1cc(NC(C)=O)ccc1C(=O)OC`, the Potency result was “inactive”.

For the compound `CCN1CC(CCN2CCOCC2)C(c2ccccc2)(c2ccccc2)C1=O` (stereo not drawn), the Potency entry was “inactive”.

For `NC(=O)[C@@H]1CSSCCC(=O)N[C@@H](CCCCN=C(N)N)C(=O)NCC(=O)N[C@@H](CC(=O)O)C(=O)N[C@@H](Cc2c[nH]c3ccccc23)C(=O)N2CCC[C@H]2C(=O)N1` ([Mpa][hArg]GDWPC-NH2; disulfide 1-7), the Potency entry is “inactive”.

`Cc1[nH]c(C)c(Cl)c(=O)c1Cl`: the Potency result is “inactive”.

As for `CC(=O)OC[C@H]1O[C@@](COC(C)=O)(O[C@H]2O[C@H](COC(C)=O)[C@@H](OC(C)=O)[C@H](OC(C)=O)[C@H]2OC(C)=O)[C@@H](OC(C)=O)[C@@H]1OC(C)=O`, the Potency result was “inactive”.

On to `CC(=O)N[C@@H](Cc1ccc(O)cc1)C(=O)O`, for which the Potency entry was “inactive”.

Turning to `C[C@@H]1O[C@@H](OC[C@H]2O[C@@H](Oc3c(-c4ccc(O)c(O)c4)oc4cc(O)cc(O)c4c3=O)[C@H](O)[C@@H](O)[C@@H]2O)[C@H](O)[C@H](O)[C@H]1O`, the Potency result is “inactive”.

`CC(CSC(=O)c1ccccc1)C(=O)N1C[C@@H](Sc2ccccc2)C[C@H]1C(=O)O` (stereo partly drawn): the Potency entry is “inactive”.

In the case of `O[C@@H]1CO[C@H]2[C@@H]1OC[C@@H]2O`, the Potency result was “inactive”.

With `O=C1C(c2[nH]c3ccccc3c2O)=Nc2ccccc21`, the Potency entry was “inactive”.

For `NC(=O)CCCCC1CCSS1` (stereo not drawn), the Potency result was “inactive”.

As to `Cc1c(I)c(=O)n(-c2ccccc2)n1C`, the Potency result is “inactive”.

Regarding `Cc1cc(OI)c(C(C)C)cc1-c1cc(C(C)C)c(OI)cc1C`, the Potency result was “inactive”.

On to `NCc1ccc(S(N)(=O)=O)cc1`, for which the Potency entry was “inactive”.

Turning to `Cc1cc(C)c(NC(=O)CN(CC(=O)O)CC(=O)O)c(C)c1Br`, the Potency result is “inactive”.

As to `O=C(O)CCCCC1CCSS1` (stereo not drawn), the Potency is 11.4 µM (active).

Consider `CCS(=O)(=O)CCn1c([N+](=O)[O-])cnc1C`, for which the Potency result was “inactive”.

As to `COc1ccc(NS(=O)(=O)c2ccc(N)cc2)nn1`, the Potency entry is “inactive”.

In the case of `CCCCCCCCCCOc1cc2c(=O)c(C(=O)OCC)c[nH]c2cc1OCC`, the activity, negative = inhibition was -3.55% [at 4.49 µM] (inactive).

For the compound `O=C(OOC(=O)c1ccccc1)c1ccccc1`, the Potency result is “inactive”.

As for `CCCCCCCCCCC(CO)CCCCCCCC` (stereo not drawn), the Potency entry is “inactive”.

For `CN(C/C=C/C#CC(C)(C)C)Cc1cccc2ccccc12`, the Potency entry was “inactive”.

The next assay addresses Phospholipid hydroperoxide glutathione peroxidase GPX4 (Homo sapiens) (UniProt P36969). Nature of the assay: Primary qHTS Assay for Inhibitors of Recombinant Selenoprotein Glutathione Peroxidase 4 (GPX4) (AID 1845192). As to conditions: recombinant GPX4, GR-coupled NADPH fluorescence, 15 min; series mostly up to 50 µM. Summed up: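 qHTS, GR-coupled: GPX4 200 nM + cpd 30 min RT → GSH 1 mM, NADPH 0.5 mM, GR 100 nM → CHP 0.5 mM start; fluor 340/450 at t0 and t15 min; no-enzyme wells as control.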
Regarding `COc1ccc2cc(CCC(C)=O)ccc2c1`, the Potency entry is “inactive”.

In the case of `O=C(c1ccccc1)C(O)c1ccccc1` (stereo not drawn), the Potency entry is “inactive”.

For `CCCCCCCC(=O)OCC(COC(=O)CCCCCCC)OC(=O)CCCCCCC`, the Potency result is “inactive”.

As to `COc1nccnc1NS(=O)(=O)c1ccc(N)cc1`, the Potency result was “inactive”.

Turning to `Nc1ccc(S(=O)(=O)c2ccc(N)cc2)cc1`, the Potency entry is “inactive”.

For the compound `O=C(O)c1ccc(OCCCOc2ccc(C(=O)O)cc2)cc1`, the Potency result was “inactive”.

For `Cc1c(NC(=O)c2cccnc2)c(=O)n(-c2ccccc2)n1C`, the Potency entry was “inactive”.

For `Cc1cccc(C)c1NC(=O)CC12CCCN1CCC2`, the Potency entry is “inactive”.

On to `C[C@H]1COc2c(C3(N)CC3)c(F)cc3c(=O)c(C(=O)O)cn1c23`, for which the Potency entry was “inactive”.

In the case of `CC(C)=CCC/C(C)=C/CO`, the Potency result is “inactive”.

As to `CC(=O)Oc1cccc(O)c1`, the Potency result was “inactive”.

Consider `COc1ccc(C(=O)NCc2ccc(OCCN(C)C)cc2)cc1OC`, for which the Potency entry was “inactive”.

Regarding `CCOc1cc(NC(C)=O)ccc1C(=O)OC`, the Potency result was “inactive”.

Turning to `CCN1CC(CCN2CCOCC2)C(c2ccccc2)(c2ccccc2)C1=O` (stereo not drawn), the Potency result is “inactive”.

Regarding `NC(=O)[C@@H]1CSSCCC(=O)N[C@@H](CCCCN=C(N)N)C(=O)NCC(=O)N[C@@H](CC(=O)O)C(=O)N[C@@H](Cc2c[nH]c3ccccc23)C(=O)N2CCC[C@H]2C(=O)N1` ([Mpa][hArg]GDWPC-NH2; disulfide 1-7), the Potency result is “inactive”.

Consider `Cc1[nH]c(C)c(Cl)c(=O)c1Cl`, for which the Potency entry is “inactive”.

Take `CC(=O)OC[C@H]1O[C@@](COC(C)=O)(O[C@H]2O[C@H](COC(C)=O)[C@@H](OC(C)=O)[C@H](OC(C)=O)[C@H]2OC(C)=O)[C@@H](OC(C)=O)[C@@H]1OC(C)=O`: the Potency result is “inactive”.

As for `CC(=O)N[C@@H](Cc1ccc(O)cc1)C(=O)O`, the Potency result was “inactive”.

Regarding `C[C@@H]1O[C@@H](OC[C@H]2O[C@@H](Oc3c(-c4ccc(O)c(O)c4)oc4cc(O)cc(O)c4c3=O)[C@H](O)[C@@H](O)[C@@H]2O)[C@H](O)[C@H](O)[C@H]1O`, the Potency result was “inactive”.

Turning to `O[C@@H]1CO[C@H]2[C@@H]1OC[C@@H]2O`, the Potency entry is “inactive”.

With `O=C1C(c2[nH]c3ccccc3c2O)=Nc2ccccc21`, the Potency result was “inactive”.

On to `NC(=O)CCCCC1CCSS1` (stereo not drawn), for which the Potency entry is “inactive”.

For `Cc1c(I)c(=O)n(-c2ccccc2)n1C`, the Potency result was “inactive”.

As to `OC(CCN1CCCC1)(c1ccccc1)C1CCCCC1` (stereo not drawn), the Potency entry was “inactive”.

Turning to `Cc1cc(OI)c(C(C)C)cc1-c1cc(C(C)C)c(OI)cc1C`, the Potency entry was “inactive”.

As to `NCc1ccc(S(N)(=O)=O)cc1`, the Potency entry was “inactive”.

`Cc1cc(C)c(NC(=O)CN(CC(=O)O)CC(=O)O)c(C)c1Br`: the Potency result was “inactive”.

For `O=C(O)CCCCC1CCSS1` (stereo not drawn), the Potency result is “inactive”.

On to `CCS(=O)(=O)CCn1c([N+](=O)[O-])cnc1C`, for which the Potency entry is “inactive”.

In the case of `COc1ccc(NS(=O)(=O)c2ccc(N)cc2)nn1`, the Potency entry is “inactive”.

On to `C/C(=C(\CCO)SS/C(CCO)=C(\C)N(C=O)Cc1cnc(C)nc1N)N(C=O)Cc1cnc(C)nc1N`, for which the Potency result is “inactive”.

In the case of `O=C(OOC(=O)c1ccccc1)c1ccccc1`, the Potency entry was “inactive”.

For `CCCCCCCCCCC(CO)CCCCCCCC` (stereo not drawn), the Potency result is “inactive”.

On to `CN(C/C=C/C#CC(C)(C)C)Cc1cccc2ccccc12`, for which the Potency entry is “inactive”.
